# Most compounds without a hit are left out; they make up all but 12% or so of the library.
# LASV entry inh: blocks Lassa virus binding to or entry into cells; AID 540256; Lassa virus pseudotype entry inhibition, cell reporter; Potency, µM (titrated, usually from 37.9 µM), for the others: at the top dose activity change, negative = inhibition, actives largely listed as inhibitors; 1.2% of 300,000 active; calls by dose curve; tested in HEK293 cells; note: potency is the fitted concentration of half-maximal effect; % is set by controls: 0 for no effect and ±100 for the full control effect; nearly all actives have a fitted effect of over 50% in size
# Shiga inhibitor: inhibitors of Shiga toxin in Vero cells. 9.2% of 290,000 active. Vero cells, Shiga toxin protein synthesis inhibition reporter. AID 2315. inhibition, % at 38.7 µM; in the data active = inhibition mostly above about 28%, no sharp cut-off; inactive = mostly below about 43%; note: 0% is about no effect
# MARV entry inh: Marburg virus entry inhibition; Marburg virus pseudotyped entry inhibition, cell reporter; Potency, µM (titrated, usually from 37.8 µM), for the others: top-dose activity change, negative = inhibition, actives largely listed as inhibitors; 1.8% of 300,000 active; AID 540276; calls by dose curve; tested in HEK293 cells; note: potency is the fitted concentration of half-maximal effect; % is set by controls: 0 for no effect and ±100 for the full control effect
# CHX counter: counter-screen hit for Shiga toxin inhibitors, cycloheximide. cell reporter, cycloheximide protein synthesis inhibition counterscreen. AID 2314. 12% of 300,000 active. max response, %; in the data active = max response mostly above about 13%, no sharp cut-off; inactive = mostly below about 14%; note: read at 38.3 µM for the half of the compounds with a filed dose; 0% is about no effect
# Starred values were filed as active, the others as inactive; u = inconclusive; x = not tested or not shown; + = active, no number; [ ] = remark or other dose.
SMILES,LASV entry inh,Shiga inhibitor,MARV entry inh,CHX counter
COc1ccc(C(=O)Nc2ccccc2C(=O)Nc2cccnc2)cc1,17%[46.1 µM],49*,u,14
CN1CC(C(=O)c2ccccc2)C(C(=O)c2ccccc2)C1 (stereo not given),20%,112*,-12%,55*
C=CCN1C(=O)NC(=O)/C(=C/c2cccn2C)C1=O,-28%,-22,-21%,-3
Cc1nc2ccccc2c(=O)n1/N=C/c1ccccc1F,-2%[46.1 µM],105*,u,52*
Cc1ccc(OCC(=O)c2c[nH]c3ccccc23)c([N+](=O)[O-])n1,x,81*,x,51*
CN[C@@H]1[C@H](O[C@@H]2O[C@H](C)[C@@](O)(CO)[C@H]2O[C@H]2[C@H](O)[C@H](O)[C@H](N=C(N)N)[C@@H](O)[C@@H]2N=C(N)N)O[C@@H](CO)[C@H](O)[C@H]1O,x,-17,x,13
C/C(=N\NC(=O)c1ccoc1C)c1ccc(Cl)s1,x,87*,x,41*
COc1ccc(CCNC(=O)Nc2ccc3c(c2)OCO3)cc1OC,x,11,x,6
O=S(=O)(CCc1ccccc1)CS(=O)(=O)CCc1ccccc1,-1%[46.1 µM],x,8%[46.1 µM],x
CN1CCN(C2Cc3ccccc3Sc3ccc(Cl)cc32)CC1 (stereo not given),10µM*,x,16µM*,x
COc1ccc(CCC(=O)Nc2cccc(Cl)c2)cc1,5%,18,-2%,9
O=C(C1CCCN(Cc2ccc(F)cc2)C1)N1CCCCC1 (stereo not given),x,-6,x,8
Cc1ccc(CNC(=O)Cn2c(=O)n(-c3ccc(C)cc3)c(=O)c3c2c2cc(C)ccc2n3C)cc1,2%[46.1 µM],x,x,x
C/C(CC(=O)Nc1ccc(Cl)c(C(F)(F)F)c1)=N\NC(=O)c1cccc(O)c1,u,68*,u,44*
O=S(=O)(Nc1cccc2cccnc12)c1ccccc1Br,x,-3,x,28*
CNC(=S)N/N=C/c1c2ccccc2c(Cl)c2ccccc12,x,87*,3%[46.1 µM],27*
COc1cccc(OC)c1C(=O)Nc1cccc(C(C)=O)c1,-26%,1,u,-1
O=C(CSc1nc(=O)n(Cc2ccncc2)c2c1CCC2)Nc1ccc(F)cc1F,23%[46.1 µM],x,x,x
COc1ccc(-n2c(C)cc(C(=O)Cn3nc(C(=O)O)c4ccccc4c3=O)c2C)cc1,9%,34*,17%,26*
CCOC(=O)C1(CCc2ccccc2)CCN(C2CCSCC2)CC1,u,7,10µM*,1
O=c1c2cn[nH]c2nc(SCc2cc(=O)n3cc(Br)ccc3n2)n1-c1ccc(Br)cc1,4%,26,u,22*
CC1C(=O)N(c2ccc(S(=O)(=O)N(C)C)cc2)C1(/C=C/c1ccccc1)C(=O)NC1CCCC1 (stereo not given),u,-5,u,3
COc1ccc(OC)c(NC(=O)C2CCN(Cc3cnn(-c4ccccc4)c3-n3cccc3)CC2)c1,u,-6,u,-1
O=C1C2C(C(=O)N1/N=C/c1ccco1)C1C=CC2C12CC2 (stereo not given),-2%,17,-1%,4
CCCCNC(=O)CSc1nc2cc3c(cc2c(=O)n1CCCC(=O)NCc1ccc2c(c1)OCO2)OCO3,0%[46.1 µM],x,x,x
SMILES,LASV entry inh,Shiga inhibitor,MARV entry inh,CHX counter
O=C1c2ccccc2NC(c2ccccc2Cl)N1N=C1CCCCCC1 (stereo not given),1%,89*,u,37*
CCC(=O)NCc1ccc(-c2nc3ncccc3o2)cc1,x,23,x,16*
CCOc1ccc(NC(=O)CN2CCN(CC(=O)Nc3ccc(F)cc3)CC2)cc1,0%,-8,u,-5
CCOC(=O)C1=C(CSc2nc3ccccc3s2)NC(=O)NC1c1cc(C)ccc1C (stereo not given),u,20,u,17
COc1cccc(/C=N/Nc2ncccc2[N+](=O)[O-])c1OC,u,-15,1.6µM*,-4
Cc1ccc(/C=N/N2CCOCC2)s1,-24%[46.1 µM],68*,u,46*
COc1ccc(S(=O)(=O)N2CCOC23CCN(C(=O)c2c(F)cccc2Cl)CC3)cc1,x,11,x,-1
Nc1cccc(NC(=O)c2ccco2)c1,22%[46.1 µM],16,u,8.1*
CCOC(=O)/C=C1/SCC(=O)N1CC(=O)c1ccc[nH]1,-4%[46.1 µM],x,25%[46.1 µM],x
O=C(COc1ncnc2scc(-c3ccc(Cl)cc3)c12)NCc1ccco1,-1%,53*,u,27
CC(=O)Nc1nc(COc2ccc3ccccc3c2)cs1,u,97*,-17%,52*
O=C(OCC(=O)c1c[nH]c2ccccc12)c1cc(Br)ccc1O,0%,76,13%[46.1 µM],21
Nn1c(COc2ccc(Cl)cc2)nc2ccccc2c1=O,24%,+,-25%,24*
O=C(NCc1csc(-c2cccs2)n1)C1CCCCC1,u,76*,u,29*
Cc1ccc(/C=N/Nc2nc3ccccc3[nH]2)s1,u,+,u,45*
Cc1ccc(CC2C(=O)N(c3cc(Cl)ccn3)C(=O)C2C)cc1 (stereo not given),7%,43*,6%[14.2 µM],23*
COc1cc(OC)c(OC)cc1/C=N/NC(=S)NCCN1CCOCC1,-12%,5,-7%[46.1 µM],7
COc1cccc(-c2noc(COc3ccccc3Cl)n2)c1,u,x,12%[46.1 µM],x
COC(=O)c1ccc(NC(=O)Nc2cccc(F)c2)cc1,u,86*,u,54*
O=C(Nc1ccc2c(c1)OCO2)c1cnn2cccnc12,-20%,74*,-18%,49*
COc1ccc(NC(=O)CN2CCN(C3c4ccccc4-c4ccccc43)CC2)cc1,5%,42*,u,57*
COc1ccc(NC(=O)c2cc(-c3ccco3)on2)c(OC)c1,x,25,-20%[46.1 µM],12
O=C(NCCNC(=O)c1ccc(F)cc1)c1ccc(F)cc1,15%[46.1 µM],x,0%[46.1 µM],x
COCC(C)n1c(C)cc(C(=O)Cn2nc(C(=O)O)c3ccccc3c2=O)c1C (stereo not given),0%,55*,14%[46.1 µM],28
COc1ccccc1CNC(=O)C(Cc1ccccc1)NS(=O)(=O)c1ccc2c(c1)CCN2C(C)=O (stereo not given),-5%[46.1 µM],x,u,x
SMILES,LASV entry inh,Shiga inhibitor,MARV entry inh,CHX counter
CC(C)c1nc(N2CCN(C(=O)c3ccco3)CC2)c2c3c(sc2n1)CCCC3,u,-3,18µM*,0
COc1ccc(CNC(=O)CN(Cc2ccccc2)C(=O)CCC(=O)Nc2ccccn2)cc1,1%[46.1 µM],-4,u,-7
Cc1cccc2sc(NC(=O)[C@H](C)N3C(=O)C4CC=CCC4C3=O)nc12 (stereo not given in full),9%,25,-1%,7
Cc1ccccc1Oc1ccc(NC(=O)C2CC=CCC2C(=O)O)cc1 (stereo not given),17%,1,u,-2
Cc1cc(C(=O)N/N=C/c2cccs2)no1,0%,58*,11%,40*
COc1ccc(C(=O)CN2C(=O)c3ccccc3C2=O)cc1,9%,58*,19%,30*
O=C(Nc1ccc(Cl)cc1)N1CCSc2ccccc21,-6%,27,-19%,35*
COc1cc(C=CC(=O)OCC=Cc2ccc3c(c2)OCO3)cc(OC)c1OC,u,x,12%,x
CC1CC(C)CN(S(=O)(=O)c2ccc(C(=O)N3CCOCC3)cc2)C1 (stereo not given),u,17,19%,-2
Cc1cccc(C(=O)NNC(=O)C(=O)NC(C)(C)C)c1,3%,21,-2%[46.1 µM],6
O=C(Nc1ccc(N2CCCC2)c(S(=O)(=O)Nc2cccc(C(F)(F)F)c2)c1)c1cccs1,u,-10,1.4µM*,-1
O=C1OC(c2ccccc2)/C(=C(/O)c2ccc(Cl)cc2)C1=O (stereo not given),11%,12,0%,13
O=C(/C=C/c1cn(-c2ccccc2)nc1-c1cccnc1)c1ccco1,10µM*,9,u,25*

# Source: PubChem (National Center for Advancing Translational Sciences (NCATS))
